The supplement of paper PMC9262897, “Low-cost anti-mycobacterial drug discovery using engineered E. coli” (Nature Communications, 2022)
Structures can show the parent of a compound that is named as a salt. ± gives the standard deviation of the averaged measurements.

These compounds were tested on E. coli TESEC Alr+ wild-type control (assay: growth (OD600 after 10 h); higher = more growth (less inhibition)). Settings: compound 0.1 mM; raw OD600 reference: median of DMSO wells 0.241, cell-free background 0.041.
Method: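 TESEC Mtb Alr E. coli, or the Alr+ wild-type control, in 384-well plates with Prestwick library compounds at 0.1 mM and 1% DMSO, across arabinose induction levels of 1E3 to 1E7 nM. Growth is read as OD600 after 10 h at 37 °C in triplicate biological replicates.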

Compared with `CN1CCc2cccc3c2[C@H]1Cc1ccc(O)c(O)c1-3` [R(-) Apomorphine hydrochloride hemihydrate], `CN1CCCN(C(c2ccccc2)c2ccc(Cl)cc2)CC1` (stereo not drawn) [Homochlorcyclizine dihydrochloride] is higher in growth: 0.0618 ± 0.002 for the first, 0.189 ± 0.0068 for the second.

`Cc1ncc(CO)c(CO)c1O` [Pyridoxine hydrochloride] and `CC(C)C[C@H](NC(=O)[C@@H](O)[C@H](N)Cc1ccccc1)C(=O)O` [Ubenimex] are within error of each other in growth: 0.258 ± 0.0075 for the first, 0.24 ± 0.011 for the second.

Going from `O=C(NCC(O)CO)c1c(I)c(C(=O)NCC(O)CO)c(I)c(N(CCO)C(=O)CO)c1I` (stereo not drawn) [Ioversol] to `C=Cc1c(C)c2cc3nc(cc4[nH]c(cc5nc(cc1[nH]2)C(C)=C5CCC(=O)O)c(CCC(=O)OC)c4C)[C@@]1(C)C3=CC=C(C(=O)OC)C1C(=O)OC.C=Cc1c(C)c2cc3nc(cc4[nH]c(cc5nc(cc1[nH]2)C(C)=C5CCC(=O)OC)c(CCC(=O)O)c4C)[C@@]1(C)C3=CC=C(C(=O)OC)C1C(=O)OC` (stereo partly drawn) [Verteporfin], the growth rises from 0.257 ± 0.0068 to 0.313 ± 0.011.

First: C[C@@H]1[C@H](O)[C@@H](C)/C=C/C=C/C=C/C=C/C=C/C=C/C=C/[C@H](O[C@@H]2O[C@H](C)[C@@H](O)[C@H](N)[C@@H]2O)C[C@@H]2O[C@](O)(C[C@@H](O)C[C@@H](O)[C@H](O)CC[C@@H](O)C[C@@H](O)CC(=O)O[C@H]1C)C[C@H](O)[C@H]2C(=O)O [Amphotericin B]
Second: CC(COc1ccccc1)N(CCCl)Cc1ccccc1 (stereo not drawn) [Phenoxybenzamine hydrochloride]
The growth of the first is higher: 0.316 ± 0.0027 for the first, 0.0435 ± 0.0034 for the second.
